Source: PubChem BioAssay (several laboratories)
Only some compounds are listed: those with a hit (about 1.8% of all), similar ones and a draw of the others.
VHR inh abs – blocks human VHR1 dual specificity phosphatase | P51452 | recombinant VHR phosphatase, pNPP absorbance | inhibition, % at 13.3 µM | 290,000 tested, 0.52% active | AID 1654; in the data active means inhibition above about 50%
Target sequence (P51452 whole entry, looked up): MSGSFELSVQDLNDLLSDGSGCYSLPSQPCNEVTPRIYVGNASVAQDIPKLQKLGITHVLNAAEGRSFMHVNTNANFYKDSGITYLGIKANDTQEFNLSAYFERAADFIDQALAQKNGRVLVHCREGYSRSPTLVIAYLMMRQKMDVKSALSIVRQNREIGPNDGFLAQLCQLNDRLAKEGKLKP
Sa ugtP lethal – compounds lethal to S. aureus RN4220 ugtP deletion mutant; AID 1259309; 330,000 tested, 0.54% active; OD600 growth, 16 h; growth inhibition, % (test concentration not listed); in the data active means growth inhibition above about 68%
PfHsp40 yeast – restores yeast growth despite PfHsp40 toxicity; S. cerevisiae expressing PfHsp40, growth rescue, ATP luminescence; growth rescue, % at 12.5 µM; 340,000 tested, 0.68% active; AID 504582; in the data active means growth rescue above about 28%, passing the limit was not always enough; inconclusive means no clear call, values can overlap the other calls;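 further: yeast W303a lacking pdr1 and pdr3 grown in galactose medium; growth measured after three days at 30 °C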
PrPC surface inh – cell surface PrPC inhibition, primary TR-FRET screen; P04156; TR-FRET read-out; inhibition, % at 13.8 µM; 370,000 tested, 0.43% active; AID 720596; in the data active means inhibition above about 24%
RN4220 kill – S. aureus RN4220 growth inhibition. OD600, 16 h. inhibition, % (test concentration not listed). 330,000 tested, 0.33% active. AID 1259311; in the data active means inhibition above about 85%
Large screens that a line does not name were inactive.

O=C(NC(CO)C(O)c1ccc([N+](=O)[O-])cc1)C(Cl)Cl (centres undefined)	Sa ugtP lethal 96, RN4220 kill 89
Cc1nc(-n2[nH]c3c(c2=O)CCCC3)[nH]c(=O)c1Cc1ccccc1	PfHsp40 yeast 52.2
COc1ccc(N=Nc2c(C)n[nH]c2C)cc1	none
COc1cccc(S(=O)(=O)NCc2ccc(C(=O)Nc3ccc(Cl)c(Cl)c3)cc2)c1	none
O=C(Nc1ccc(Cl)c(Cl)c1)ON=Cc1ccncc1	Sa ugtP lethal 101, RN4220 kill 100 (no result: VHR inh abs, PfHsp40 yeast, PrPC surface inh)
O=C(NCc1nc(-c2ccc(C(F)(F)F)cc2)no1)Nc1ccc(F)cc1F	none
O=C(Nc1ccc(F)c(Cl)c1)N1CCCC1	none
CCCCCCCC/C=C\CCCCCCCC(=O)NCCO	PfHsp40 yeast 67 (no result: VHR inh abs, Sa ugtP lethal, RN4220 kill)
CC(C)CC(=O)NC(=S)Nc1ccc(NC(=O)c2ccco2)cc1	Sa ugtP lethal 88.9
Cc1cccc(NC(=O)N2CCCC2)c1	VHR inh abs 52
COc1ccccc1-c1sc2ccccc2c1-c1ccc(O)cc1	Sa ugtP lethal 93, PfHsp40 yeast inconclusive (no result: VHR inh abs)
CC(C)Oc1c(Br)cc(Br)cc1C=NNC(N)=S	none (no result: VHR inh abs, PfHsp40 yeast, PrPC surface inh)
O=C(NN=Cc1cc([N+](=O)[O-])ccc1N1CCCC1)c1ccccn1	none (no result: VHR inh abs, PfHsp40 yeast, PrPC surface inh)
C/C(=C/C=NNc1nc(N2CCCCC2)nc(N2CCCCC2)n1)c1ccccc1	none (no result: VHR inh abs, PfHsp40 yeast, PrPC surface inh)
c1ccc(-c2sc3ccccc3c2-c2ccc(OCCN3CCOCC3)cc2)cc1	none (no result: VHR inh abs, Sa ugtP lethal, PrPC surface inh, RN4220 kill)
COC(=O)C1=C(C(=O)OC)C2N(C)c3ccc(OC)cc3[C@@]23CC(C(=O)OC)N(C(=O)NCCBr)C3=N1 (some centres undefined)	none (no result: VHR inh abs, PfHsp40 yeast, PrPC surface inh)
O=C(N[C@H](CO)[C@H](O)c1ccc([N+](=O)[O-])cc1)C(Cl)Cl	Sa ugtP lethal 98, RN4220 kill 98 (no result: VHR inh abs)
Cc1ccc(N/C(N)=N/c2nc(CSc3ccc(C)cc3)cc(=O)[nH]2)cc1	none
COc1ccc(S(=O)(=O)NC2CC3CCC2C3)cc1 (centres undefined)	PfHsp40 yeast 95
O=S(OCCN1CCOCC1)C(c1ccccc1)c1ccccc1 (centres undefined)	PfHsp40 yeast 109 (no result: VHR inh abs)
Cc1ccc(-c2nn(Cc3ccccc3)cc2C=CC(=O)O)cc1	none (no result: VHR inh abs, PfHsp40 yeast, PrPC surface inh)
CCCCc1cc(=O)oc2c(CN(CC)CC)c(O)c(Cl)cc12	VHR inh abs 52
O=C1CCCC2Cc3[nH]c4c(Cl)ccc(Cl)c4c3C3CCN1C23 (centres undefined)	none (no result: VHR inh abs, PfHsp40 yeast, PrPC surface inh)
O=[N+]([O-])c1c(NCCCO)cc(Sc2nc3ccccc3s2)c2nonc12	Sa ugtP lethal 100.6, RN4220 kill 87.4 (no result: PrPC surface inh)
O=C1N=C(N2CCCC2)SC1=Cc1cccc(Br)c1	none (no result: VHR inh abs, PfHsp40 yeast, PrPC surface inh)
COc1ccc(S(=O)(=O)NCc2cc(=O)n(C)c(=O)n2C)cc1F	none
Cc1ccc(C)c(N2CCN(S(=O)(=O)c3ccc4c(c3)CCC(=O)N4)CC2)c1	none (no result: Sa ugtP lethal, PfHsp40 yeast, PrPC surface inh, RN4220 kill)
Cc1ccc(C(=O)N2CCN(c3ccc(NC(=S)NC(=O)Cc4ccccc4)cc3)CC2)cc1	Sa ugtP lethal 90
Cc1ccc(C)c(N2CCN(S(=O)(=O)c3ccc4c(c3)NC(=O)CC(=O)N4)CC2)c1	Sa ugtP lethal 90
CC1CN(C(C)CO)C(=O)c2cccc(NC(=O)Nc3ccc(C(F)(F)F)cc3)c2OC1CN(C)C(=O)NC1CCCCC1 (centres undefined)	none (no result: VHR inh abs, PfHsp40 yeast, PrPC surface inh)
COc1ccc(C(C)=NN2C(=O)c3ccccc3NC2c2ccc(O)c(OC)c2)cc1 (centres undefined)	none (no result: VHR inh abs, PfHsp40 yeast, PrPC surface inh)
COC(=O)c1c(-c2ccc(OC)cc2)sc2ccc(-c3ccc4c(c3)OCO4)cc12	none (no result: VHR inh abs)
C[n+]1c2cc(N)ccc2cc2ccc(N)cc21	PfHsp40 yeast 228 (no result: VHR inh abs, Sa ugtP lethal, RN4220 kill)
CC(C)=CCC12Oc3cc(O)ccc3C1(O)Oc1cc(O)c([C@H]3C=C(C)CC(c4ccc(O)cc4O)[C@H]3C(=O)c3ccc(O)cc3O)c(O)c1C2=O (some centres undefined)	Sa ugtP lethal 100, RN4220 kill 96 (no result: VHR inh abs, PfHsp40 yeast, PrPC surface inh)
O=C1C(F)=CC(COC(c2ccccc2)(c2ccccc2)c2ccccc2)OC1n1cc(F)c(=O)[nH]c1=O (centres undefined)	PfHsp40 yeast 153.8 (no result: VHR inh abs, Sa ugtP lethal, RN4220 kill)
Cc1nc(-c2ccccn2)nc(N(C)c2ccccc2)c1Cl	PfHsp40 yeast 180
COc1ccccc1CN1CCNC(=O)C1CC(=O)NCCCn1cccn1 (centres undefined)	none
CCCCCCCCCCCCCC(=O)NO	PfHsp40 yeast 264 (no result: VHR inh abs, Sa ugtP lethal, RN4220 kill)
CCC(C)Sc1ccc(C2N[C@@](CC(C)C)(C(=O)OC)C3C(=O)N(C)C(=O)C23)cc1 (some centres undefined)	none (no result: VHR inh abs, PfHsp40 yeast, PrPC surface inh)
O=C(NN=Cc1ccc(OC(=O)c2ccccc2Cl)cc1)c1ccccn1	none (no result: VHR inh abs, PfHsp40 yeast, PrPC surface inh)
Cc1nc(NC(N)=NS(=O)(=O)c2ccc([N+](=O)[O-])cc2)nc2ccccc12	none (no result: VHR inh abs, PfHsp40 yeast, PrPC surface inh)
O=C(C[n+]1cc(-c2ccc(Cl)cc2)n2c1CCC2)N1c2ccccc2Sc2ccccc21	none
CCN(CC)S(=O)(=O)c1ccc(NC(=S)NC(=O)CC(C)C)cc1	Sa ugtP lethal 89.0
COc1ccc(C(=O)C2CCCN(C3CSCCSC3)C2)c(OC)c1 (centres undefined)	VHR inh abs 57 (no result: Sa ugtP lethal, RN4220 kill)
O=c1/c(=C/c2ccc(O)c([N+](=O)[O-])c2)sc2nc3ccccc3n12	VHR inh abs 75 (no result: Sa ugtP lethal, RN4220 kill)
CSc1ccc(S(=O)(=O)NC2CC3CCC2C3)cc1 (centres undefined)	PfHsp40 yeast 78
CC1CN=C(Nc2ccccc2)N1CCc1ccc(F)cc1 (centres undefined)	none (no result: VHR inh abs, PfHsp40 yeast, PrPC surface inh)
O=C(NCCN1CCOCC1)c1cc([N+](=O)[O-])ccc1Cl	VHR inh abs 50
COC1C(OC(N)=O)C(O)C(Oc2ccc3c(O)c(NC(=O)c4ccc(O)c(CC=C(C)C)c4)c(=O)oc3c2C)OC1(C)C (centres undefined)	Sa ugtP lethal 98.8, RN4220 kill 99.7 (no result: VHR inh abs, PfHsp40 yeast, PrPC surface inh)
COc1ccc(OC)c(-c2cc(C(=O)Nc3ccc(F)cc3F)no2)c1	none
COc1ccccc1C=NOCC(=O)NCc1ccc2c(c1)OCO2	none (no result: VHR inh abs, PfHsp40 yeast, PrPC surface inh)
Cc1cccc(N2C(=O)C(Oc3ccc(Cl)cc3Cl)C2C=O)c1C (centres undefined)	PfHsp40 yeast 280.5 (no result: Sa ugtP lethal, RN4220 kill)
CCCCNC(=O)c1sc(=S)n2c1[nH]c(=O)c1ccccc12	Sa ugtP lethal 82
CCN(CC)S(=O)(=O)c1ccc(NC(=S)NC(=O)C(C)C)cc1	none
O=[N+]([O-])c1cccc(C=NN=Cc2ccccc2)c1	none (no result: VHR inh abs, PfHsp40 yeast, PrPC surface inh)
CC(C)(C)n1nc(Cc2cccc3ccccc23)c2c(N)ncnc21	PfHsp40 yeast 552 (no result: VHR inh abs)
CON=C(C)C(Cc1ccc(Cl)nc1)Cc1ccc(Cl)nc1	none (no result: VHR inh abs, PfHsp40 yeast, PrPC surface inh)
O=C(C(=CO)N=Nc1ccccc1)c1ccc(Cl)cc1	none (no result: VHR inh abs, PfHsp40 yeast, PrPC surface inh)
